Test [1] in a line: CCTE_Shafer_MEA_acute_network_burst_percentage: CCTE's Neural Acute Assay for Percentage of Network Bursts, Shafer Lab (AID 2284022).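 Note: curves fitted for loss so actives lower network burst percentage.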 In a few lines: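 Readout is the fraction of spikes falling in network bursts, expressed as per-well percent change from a 40-min pre-exposure baseline. Primary rat cortical neurons on MEA were exposed to 0.03-40 uM compound on DIV 13 or 15 and recorded for 40 min at 37 C.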

A short description of test [2]: CCTE_Shafer_MEA_acute_cross_correlation_area: CCTE's Neural Acute Assay for Area of Cross Correlation, Shafer Lab (AID 2284024).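 Note: rat primary cortical neuron networks on 48-well MEA at DIV 13 or 15 with 40 min exposure; area under pooled inter-electrode spike cross-correlation near zero lag as percent change from own baseline; curves fitted for loss of cross-correlation area so actives lower synchrony.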 In a few lines:
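Plates equilibrated 20 min at 37 C, then 40 min baseline was recorded, compound was added (0.03-40 uM), and a further 40 min was recorded. Wells needed ≥10 active electrodes (≥5 spikes/min) on exposure day.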

Test [3] can be described thus: CCTE_Shafer_MEA_acute_cross_correlation_HWHM: CCTE's Neural Acute Assay for Cross Correlation at Half Width at Half Maximum, Shafer Lab (AID 2284026).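 For outcome: spontaneous network firing of rat primary cortical neurons on multiwell microelectrode arrays.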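 Note: percent change per well from pre-dose baseline in spike cross-correlogram half width; hits are a decrease in cross-correlogram half width relative to DMSO.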 In outline: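 Rat cortical neuron cultures on microelectrode arrays were equilibrated 20 min at 37 C, recorded 40 min at baseline, then 40 min after compound addition (0.03-40 uM, ≥3 wells). Spikes were detected at 8x rms noise after 300-5000 Hz band-pass filtering.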

Test [4] in a line: CCTE_Shafer_MEA_acute_synchrony_index: CCTE's Neural Acute Assay for Synchrony, Shafer Lab (AID 2284027).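 Note: network synchrony index of spontaneous spiking in primary rat cortical neurons on MEAs; fitted for loss of signal so actives lower synchrony relative to DMSO.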 In a few lines:
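Primary rat cortical neurons on 16-electrode MEA wells were recorded 40 min at baseline (DIV 13 or 15) and 40 min after compound (0.03-40 uM) at 37 C. Synchrony index (0-1) expressed as percent change from baseline, versus DMSO.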

Test [5] is described as follows: CCTE_Shafer_MEA_dev_firing_rate_mean: CCTE's Neural Network Formation Assay for Mean Firing Rate, Shafer Lab (AID 2284031).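 For AC50: curve fitted for loss of firing so AC50 reflects decreased mean firing rate.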 In outline:
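Primary rat cortical neurons on 48-well, 16-electrode MEAs (PEI-coated, laminin at plating), exposed from day 0 with compound renewed at DIV 5 and 9. Spikes recorded DIV 5, 7, 9, 12; well-mean firing rate collapsed to trapezoidal AUC, loss-of-signal vs DMSO.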

Test [6] can be described thus: CCTE_Shafer_MEA_dev_per_burst_spike_percent: CCTE's Neural Network Formation Assay for Percent of Spikes in a Burst, Shafer Lab (AID 2284032).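 For AC50: fitted as a decrease in burst spike percentage below DMSO baseline.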 In outline:
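Rat primary cortical neurons on 16-electrode MEA wells, dosed from plating day 0 for 12 days with renewal on DIV 5 and 9; spikes-in-bursts percentage averaged over bursting electrodes, collapsed as AUC across days 5, 7, 9, 12; loss direction versus DMSO.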

Test [7] in a line: CCTE_Shafer_MEA_dev_active_electrodes_number: CCTE's Neural Network Formation Assay for Number of Active Electrodes, Shafer Lab (AID 2284040; active = hit-call score of the fitted dose curve at least 0.9, where 1 is the maximum;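 note: potency for loss of active electrodes versus DMSO so lower counts are hits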). In a few lines: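 Rat cortical primary cultures, 1.5 x 10^5 cells/well, PEI-coated MEA, laminin drop. Continuous exposure DIV 0–12; full media/compound change DIV 5, 9. Readout: electrodes with mean firing ≥5 spikes/min; AUC across days; loss vs DMSO.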

Test [8] in a line: CCTE_Shafer_MEA_dev_burst_rate: CCTE's Neural Network Formation Assay for Burst Rate, Shafer Lab (AID 2284042).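 For AC50: potency for loss of burst rate below DMSO control.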 In outline: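 Exposure ran continuously over 12 days of network development in rat cortical cultures, with compound refreshed during full media changes on DIV 5 and 9. Single-electrode bursts per recording time, well-mean over active electrodes, trapezoidal AUC across days 5–12, fitted downward relative to DMSO.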

A short description of test [9]: CCTE_Shafer_MEA_dev_bursting_electrodes_number: CCTE's Neural Network Formation Assay for Number of Bursting Electrodes, Shafer Lab (AID 2284043; active = hit-call score of the fitted dose curve at least 0.9, where 1 is the maximum;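 note: potency is for loss of bursting electrodes relative to DMSO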). In outline: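 Read-out is the per-well number of electrodes bursting at least once every 2 minutes, recorded on days 5, 7, 9 and 12 and collapsed by trapezoidal area under the curve. Cultures were primary rat cortical neurons on MEA plates, treated continuously from plating.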

Test [10] is described as follows: CCTE_Shafer_MEA_dev_per_burst_interspike_interval: CCTE's Neural Network Formation Assay for Burst Interspike Interval, Shafer Lab (AID 2284044).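 For AC50: potency for a decrease of within-burst interspike interval below DMSO level.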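 Note: mean spike spacing inside bursts as AUC over recordings on days 5 7 9 12.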 In outline:
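Neurons from rat cortex plated onto PEI-coated MEA wells with laminin […] at 1.5 x 10^5 cells/well, then treated from day 0. Media and compound fully replaced on DIV 5 and 9. Extracellular spontaneous firing recorded four times; interspike interval per burst summarised as AUC.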

A short description of test [11]: CCTE_Shafer_MEA_dev_burst_duration_mean: CCTE's Neural Network Formation Assay for Mean Burst Duration, Shafer Lab (AID 2284045).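 For AC50: curve fitted for loss meaning shorter burst duration than DMSO.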 In outline:
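Read-out: average first-to-last-spike interval within single-electrode bursts, averaged over bursting electrodes per well, then summarised as area under the curve across days 5, 7, 9 and 12. Developing rat cortical networks were exposed from day 0.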

Test [12] is described as follows: CCTE_Shafer_MEA_dev_interburst_interval_mean: CCTE's Neural Network Formation Assay for Mean Interburst Interval, Shafer Lab (AID 2284046).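 Note: curve fitted for decrease in interburst interval relative to DMSO.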 In outline: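 Primary rat cortical neurons on PEI-coated 48-well MEA plates (laminin added with cells at plating) (16 electrodes/well), exposed from plating day 0 with renewal at DIV 5 and 9. Mean inter-burst interval averaged over bursting electrodes, AUC across days 5, 7, 9, 12; DMSO baseline.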

Test [13] in a line: CCTE_Shafer_MEA_dev_inter_network_spike_interval_mean: CCTE's Neural Network Formation Assay for Mean Inter-network Spike Interval, Shafer Lab (AID 2284047). In a few lines: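 Mean time between consecutive network-spike peaks, recorded extracellularly (adaptive spike detection) on DIV 5, 7, 9 and 12, summarized as trapezoidal AUC. Rat cortical cultures on MEAs dosed continuously days 0–12, re-dosed at feeds; loss-of-signal fit relative to DMSO.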

A short description of test [14]: CCTE_Shafer_MEA_dev_network_spike_number: CCTE's Neural Network Formation Assay for Number of Network Spikes, Shafer Lab (AID 2284048).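 For AC50: fit as a loss of signal meaning fewer network spikes than DMSO.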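 Note: synchronized bursts across electrodes counted on days 5 7 9 12 and integrated as AUC.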 In a few lines:
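Developing networks of primary rat cortical neurons are treated over 12 days starting at plating, with media and compound fully replaced on DIV 5 and 9. Network spike counts from four recording days are integrated as trapezoidal AUC.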

Test [15] concerns the target Estrogen receptor (Homo sapiens) (UniProt P03372). Description: CCTE_Deisenroth_AIME_384WELL_LUC_Active: CCTE's 384-well Estrogen Receptor Transactivation Assay with AIME metabolic competence (ERTA luciferase; metabolism positive), Deisenroth Lab (AID 2284030; active = hit-call score of the fitted dose curve at least 0.9, where 1 is the maximum). In outline: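 AIME metabolism-positive mode: chemicals 0.002 - 200 uM, 2 h with alginate-bound PB/BNF-induced rat S9 → medium to VM7Luc4E2 ERTA, 24 h → luciferase. Positive fit vs 17beta-estradiol; n=4 typical.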

Test [16] in a line: CCTE_Deisenroth_AIME_384WELL_CTox_Active: Cytotoxicity Assessment (CTOX) in CCTE's 384-well Estrogen Receptor Transactivation Assay with AIME metabolic competence (metabolism positive), Deisenroth Lab (AID 2284037; active = hit-call score of the fitted dose curve at least 0.9, where 1 is the maximum;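 note: activity means signal loss indicating cell death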). In outline: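 Cytotoxicity in VM7Luc4E2 breast cells, 24 hour, measured as protease-substrate fluorescence loss, after 2-hour metabolic conditioning with induced rat hepatic S9 in alginate microspheres. Concentrations 0.002 - 200 uM, 10 points, bidirectional fitting.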

Test [17] has as its target Estrogen receptor (Homo sapiens) (UniProt P03372). Description: CCTE_Deisenroth_AIME_384WELL_LUC_Inactive: CCTE's 384-well Estrogen Receptor Transactivation Assay without AIME metabolic competence (ERTA luciferase; metabolism negative), Deisenroth Lab (AID 2284038; active = hit-call score of the fitted dose curve at least 0.9, where 1 is the maximum;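 note: VM7Luc4E2 breast cells given medium preincubated 2 h with S9-free microspheres; hits raise estrogen receptor luciferase signal so potencies reflect agonists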). In outline:
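Chemicals (10-point series, 0.002 - 200 uM) were incubated 2 hours with alginate-water microsphere lids lacking S9, then the conditioned medium was transferred to VM7Luc4E2 breast cells for 24 hour. Luciferase induction was read by bioluminescence, fitted upward relative to 17beta-estradiol.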

A short description of test [18]: CCTE_Deisenroth_AIME_384WELL_CTox_Inactive: Cytotoxicity Assessment (CTOX) in CCTE's 384-well Estrogen Receptor Transactivation Assay without AIME metabolic competence (metabolism negative), Deisenroth Lab (AID 2284039; active = hit-call score of the fitted dose curve at least 0.9, where 1 is the maximum;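 note: cell viability via live-cell protease substrate cleaved to fluorescent probe; loss of fluorescence signal means loss of viability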). In a few lines: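 Fluorescent protease-substrate viability readout after 24 h exposure of VM7Luc4E2 cells to conditioned medium. Chemicals (0.002–200 uM) first sat 2 h over alginate-water beads, no S9. Data fitted bidirectionally, loss of signal meaning viability loss.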

In test [19] the target is Estrogen receptor (Homo sapiens) (UniProt P03372). Description: CCTE_Deisenroth_AIME_384WELL_LUC_Shift: CCTE's 384-well Estrogen Receptor Transactivation Assay with AIME metabolic competence data shift (ERTA luciferase; difference in metabolism positive and negative), Deisenroth Lab (AID 2284041).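 Note: shift is response with S9 minus without S9 so positive means metabolism raised ER signal.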 In a few lines: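 Test chemicals (0.002–200 uM, 10-point) were pre-incubated 2 h with alginate microspheres containing phenobarbital/beta-naphthoflavone-induced male Sprague Dawley rat liver S9 or water, then medium was transferred to VM7Luc4E2 cells for 24 h luciferase readout; shift = S9-positive minus S9-negative normalized response.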
Chain of Estrogen receptor (Homo sapiens) (P03372 whole entry, looked up): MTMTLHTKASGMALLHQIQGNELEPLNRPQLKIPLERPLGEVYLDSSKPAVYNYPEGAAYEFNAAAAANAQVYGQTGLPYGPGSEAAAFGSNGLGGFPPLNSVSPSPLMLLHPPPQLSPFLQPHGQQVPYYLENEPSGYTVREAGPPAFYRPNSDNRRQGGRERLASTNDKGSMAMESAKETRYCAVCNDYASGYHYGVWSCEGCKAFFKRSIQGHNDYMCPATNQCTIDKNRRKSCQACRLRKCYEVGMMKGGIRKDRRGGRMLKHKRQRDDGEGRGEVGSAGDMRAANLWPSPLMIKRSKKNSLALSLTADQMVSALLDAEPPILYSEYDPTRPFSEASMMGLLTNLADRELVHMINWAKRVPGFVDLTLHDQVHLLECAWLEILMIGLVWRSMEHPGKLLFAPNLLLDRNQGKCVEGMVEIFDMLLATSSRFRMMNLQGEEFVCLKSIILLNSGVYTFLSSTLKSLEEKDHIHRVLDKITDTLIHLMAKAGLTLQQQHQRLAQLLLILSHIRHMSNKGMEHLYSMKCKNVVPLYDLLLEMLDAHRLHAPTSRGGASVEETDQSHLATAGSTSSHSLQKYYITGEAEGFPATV

Test [20] is described as follows: CCTE_Deisenroth_AIME_96WELL_CTox_Active: Cytotoxicity Assessment (CTOX) in CCTE's 96-well Estrogen Receptor Transactivation Assay with AIME metabolic competence (metabolism positive), Deisenroth Lab (AID 2284028; active = hit-call score of the fitted dose curve at least 0.9, where 1 is the maximum). In a few lines: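 Chemicals (0.002–200 uM) were first incubated 2 h with alginate-immobilized phenobarbital/beta-naphthoflavone-induced male rat liver S9; conditioned medium then went onto VM7Luc4E2 cells for 24 h, with viability read by protease-substrate fluorescence, fitted bidirectionally.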

SMILES strings stand for the structures. Records with an inconclusive call do not appear. The source made the active and inactive calls. Rule for the calls, unless noted: active = hit-call score of the fitted dose curve at least 0.9, where 1 is the maximum; inactive = score below 0.9.

One may read the AC50 as the midpoint of the concentration-response curve, whichever way the signal moves.

Regarding `O=Cc1ccco1`, the outcome in test [1], in test [2], in [3] and in test [4] was inactive.

Turning to `CCN(CC)N=O`, the call in test [1], in test [2], in [3] and in [4] was inactive.

For `CC(C)(O)c1cnn2c(-c3ccc(F)c(-c4c(F)cccc4C#N)c3)cnc2n1`, the AC50 in test [1] was 30.8 µM (active); in test [3] it was 3.97 µM (active); in [4], 35.8 µM (active); in test [6], 10 µM (active); in test [7], 5.55 µM (active); in test [9], 1.98 µM (active). For the same compound, the call in [2], in test [5], in test [8], in test [10], in test [11] and in test [12] was inactive. The result in [13] and in test [14] was inactive.

In the case of `[Cl-].[Cl-].[Hg+2]`, the result in test [1], in test [2] and in test [13] was inactive. Besides, the AC50 in test [3] was 29.3 µM (active); in test [4], 28.2 µM (active); in test [5], 0.911 µM (active); in [6], 0.882 µM (active); in test [7], 0.543 µM (active); in [8], 0.923 µM (active). In addition, the AC50 in test [9] was 0.539 µM (active); in test [10], 0.869 µM (active); in [11], 0.881 µM (active); in [12], 0.318 µM (active); in test [14], 0.444 µM (active).

For `O=[N+]([O-])C(Br)(CO)CO`, the AC50 in test [1] is 35.8 µM (active); in test [4] it was 30.9 µM (active). Moreover, the outcome in test [2] and in [3] was inactive.

For the compound `ClC1=C(Cl)[C@]2(Cl)[C@H]3[C@H]([C@@H]4C=C[C@H]3C4)[C@@]1(Cl)C2(Cl)Cl`, the compound was called inactive in [1], in [2], in test [3], in test [4] and in [13]. Moreover, the AC50 in [5] was 3.92 µM (active); in [6], 5.76 µM (active); in test [7] it was 5.34 µM (active); in test [8], 5.95 µM (active); in test [9] it was 7.53 µM (active); in [10] it was 6.26 µM (active). Also, the values for the AC50 in [11], in [12] and in [14] were 3.95 µM (active), 7.62 µM (active) and 7.56 µM (active), respectively.

On to `CC(C)(C)C(O)(CCc1ccc(Cl)cc1)Cn1cncn1` (stereo unspecified), for which the call in [1], in test [2], in test [4], in test [5], in test [8] and in [10] was inactive. Moreover, the outcome in test [11], in [12] and in test [13] was inactive. Besides, the AC50 is 20 µM (active) in [3]; 15 µM (active) in [6]; 5.02 µM (active) in test [7]; 5.5 µM (active) in test [9]; 0.801 µM (active) in test [14].

Turning to `C[N+](C)(C)CC1CO1` (stereo unspecified), the outcome in test [1], in test [2], in test [3], in [4], in [15] and in test [16] was inactive. The result in test [17], in [18] and in test [19] was inactive.

As for `CC(C)(OOC(C)(C)c1ccccc1)c1ccccc1`, the compound was called inactive in [1], in test [2], in test [3] and in test [4].

On to `CCCCOC(=O)c1ccccc1C(=O)OCc1ccccc1`, for which the AC50 in [1] is 8.11 µM (active); in [3], 6.42 µM (active); in [4] it was 7.33 µM (active); in test [7] it was 22.7 µM (active); in test [9] it was 50.5 µM (active). Besides, the call in test [2], in test [20], in test [5], in [6], in [8] and in test [10] was inactive. The compound was classed as inactive in [11], in test [12], in test [13] and in test [14].

The values above are taken from PubChem BioAssay (EPA / NIEHS).
